Screening results (PubChem BioAssay)
ELG1 genotoxic = induces genotoxicity in HEK293T cells with luciferase-tagged ELG1; HEK293T ELG1-luciferase reporter, luminescence, 16 h; Potency, µM (titrated, usually from 46 µM), inactives show at the highest dose activity change, positive = activation, usual class: activators; actives 1.3% (n = 330,000); also: % of control where 0% means no effect; nearly all actives have a fitted effect of over 60% in size
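Reporter readout depends on ELG1 protein level, which increases with genetic stress. After 16 hr compound exposure at 37 °C, luciferase activity was quantified using ONE-Glo.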
SMN2 splice up = SMN2 splice variant enhancement; actives 2.8% (n = 210,000); Potency, µM (titrated, usually from 46.1 µM), inactives show at the highest dose activity change, positive = activation, hits mostly activators; HEK293 SMN2-luciferase splicing reporter, luminescence, 30-36 h; also: % of control where 0% means no effect; nearly all actives have a fitted effect of over 55% in size
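HEK293 cells carry an SMN2 minigene-luciferase reporter in which exon 7 inclusion puts luciferase in frame. Cells were seeded at 2000 cells/well, attached for 10-12 hours, then exposed to compounds for 30-36 hours at 37C before ONE-Glo luminescence.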
Rab9 promoter act = Rab9 promoter activation; Huh7 Rab9 promoter-luciferase reporter, luminescence, 24 h; actives 2.8% (n = 320,000); AID 485297; Potency, µM (highest dose often 9.22 µM), for the others: top-dose activation, negative = inhibition, actives largely listed as activators; also: % of control where 0% means no effect; nearly all actives have a fitted effect of over 60% in size
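Quantitative HTS format; Huh7 Rab9-luciferase reporter cells (1500/well) receive compound 2 h post-plating, incubate 24 h at 37 °C, then get luciferase reagent for 10 min before luminescence reading.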
KinaseGlo FLuc = blocks Kinase-Glo luciferase, a counter-screen artifact. actives 0.28% (n = 200,000). Q27757. Potency, µM (titrated, usually from 38.3 µM), for inactives: top-dose activity change, negative = inhibition, most hits filed as inhibitors. Kinase-Glo luciferase, ATP luminescence, 8 min; also: % is scaled to controls: 0 for no effect and ±100 for the full control effect; nearly all actives have a fitted effect of over 60% in size
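Compounds were added to a substrate mix at pH 7.2 (50 mM imidazole, 10 uM ATP, within the enzyme's linear range), followed by Kinase-Glo detection reagent; luminescence was measured after 8 minutes at ambient temperature.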
NPC1 prom act = activates the NPC1 promoter | AID 485313 | actives 2.4% (n = 320,000) | Huh7 NPC1 promoter luciferase reporter, 24 h | Potency, µM (series often up to 9.22 µM), for inactives: top-dose activation, most hits filed as activators; also: % of control where 0% means no effect; nearly all actives have a fitted effect of over 60% in size
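Readout is luciferase luminescence, reflecting NPC1 promoter activation in stably transfected Huh7 cells after 24 h compound exposure at 37 °C in reduced-serum medium with 10% FBS.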
FLuc counter = inhibits or activates purified firefly luciferase, miR-21 counter-screen; P08659; purified FLuc, Km substrates, luminescence inhibition; Potency, µM (series often up to 57.5 µM), without a hit: at the top dose activity change, negative = inhibition, hits mostly inhibitors; actives 6.9% (n = 360,000); AID 588342;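 also: plate controls were vehicle for no effect and reference inhibitor for full effect; nearly all actives have a fitted effect of over 55% in size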
Target sequence (P08659 whole entry, looked up): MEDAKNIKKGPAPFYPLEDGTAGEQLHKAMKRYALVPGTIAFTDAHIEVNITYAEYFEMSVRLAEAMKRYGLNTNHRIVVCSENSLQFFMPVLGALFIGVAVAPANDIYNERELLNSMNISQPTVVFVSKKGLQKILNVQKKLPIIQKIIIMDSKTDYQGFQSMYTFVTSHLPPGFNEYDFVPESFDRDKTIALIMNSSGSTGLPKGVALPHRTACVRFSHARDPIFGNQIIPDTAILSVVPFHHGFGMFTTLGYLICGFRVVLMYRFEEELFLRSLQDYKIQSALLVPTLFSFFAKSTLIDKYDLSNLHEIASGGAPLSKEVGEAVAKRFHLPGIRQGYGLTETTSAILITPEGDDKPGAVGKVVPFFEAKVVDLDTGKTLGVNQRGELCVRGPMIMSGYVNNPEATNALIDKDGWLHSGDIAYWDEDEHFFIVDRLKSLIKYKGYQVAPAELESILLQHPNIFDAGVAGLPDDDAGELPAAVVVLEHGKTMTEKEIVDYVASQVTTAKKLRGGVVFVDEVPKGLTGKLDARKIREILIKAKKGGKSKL
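Purified P. pyralis luciferase (10nM final) with 10uM D-luciferin and 10uM ATP (Km levels) in 50mM Tris acetate pH 7.5, 10mM Mg acetate, 0.01% Tween-20, 0.05% BSA; qHTS 6-point titration, ~60 µM downward; luminescence read.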
Active calls of the source: *; ? = inconclusive; · = not tested or not shown; [ ] = remark or other dose. An excerpt weighted towards active compounds, which were near 7.3% of everything screened. Calls follow the shape of the dose curve; as a rule, active = well fitted curve in the direction sought with a large enough effect; inconclusive = small, poorly fitted or top-dose-only effect, or another doubt; inactive = no such curve, though single readings can be large; an effect the other way counts as inactive or inconclusive. Potency is read from the fitted curve at half-maximal effect.

SMILES	ELG1 genotoxic	SMN2 splice up	Rab9 promoter act	KinaseGlo FLuc	NPC1 prom act	FLuc counter
COc1ccc(-c2n[nH]c(=S)n2-c2ccc3c(c2)OCCO3)cc1OC	?	·	8%	4%	1%	12µM*
COCCNCCOc1ccc(C(C)(C)c2ccccc2)cc1	-1%	10%	-4%	-4%	-6%	-2%
CC(C)NC(=O)COC(=O)c1ccc(S(=O)(=O)N2CCCC2)cc1	3%	-14%	2%	1%	-2%	1%
CCOC(=O)c1ncc2[nH]c3ccc(OCc4ccccc4)cc3c2c1COC	·	·	·	-2%[39.9 µM]	·	·
CC(C)Oc1ccc(CNC(=O)Oc2ccccc2)cc1	5%	·	3.2µM*	·	3.5µM*	6.7µM*
Cc1ccc2nc(NC(=O)c3cccn(Cc4ccccc4F)c3=O)sc2c1	·	·	·	·	·	6%
CCOc1ccc2nc(N3CCC(C(=O)N4CCC5(CC4)OCCO5)CC3)sc2c1	1%	·	?	-2%	?	15µM*
Cc1ccc2c(c1N)C(=O)c1ccccc1C2=O	?	?	?	·	3.2µM*	4.3µM*
CC1CN(CC(=O)c2ccccc2Cl)CC(C)O1 (stereo unspecified)	1%	·	-4%[1.84 µM]	·	-1%	-17%
Cc1cccn2c(=O)c3cc(C(=O)N4CCC5(CC4)OCCO5)n(C)c3nc12	4%	7%	-11%	-2%	-19%	0%
O=C(Cc1ccccc1)OCC(=O)c1ccccc1	-2%	·	0%	·	-4%	6.7µM*
CC(C)C12CN3CCN(CC(C3)C1O)C2 (stereo unspecified)	·	-6%	·	-1%	·	4%
O=C1C2C3CCC(C3)C2C(=O)N1c1ccc(OS(=O)(=O)c2ccccc2)cc1 (stereo unspecified)	?	-27%	1.1µM*	-2%	3.5µM*	12µM*
COc1ccc(Cn2c(O)c(/C=N/NC(=O)c3ccncc3)c(=O)[nH]c2=O)cc1	0%	·	0%	·	-2%	-11%
Cc1nccn1Cc1ccc(Cl)nc1	1%	0%	3%	0%	-1%	-2%
CN(C)C=C1C(=O)N(C2CCCCC2)C(=O)N(C2CCCCC2)C1=O	-12%	-24%	-1%	-7%	1%	3%
NC(Cc1ccccc1)c1nc2ccccc2[nH]1 (stereo unspecified)	10%	·	13%	·	18%	?
Clc1ccc(Cl)c(Cl)c1	·	-5%	·	·	·	·
Cc1ccc(Cn2nnnc2CN2CCC(n3nnc4cc(C)ccc43)CC2)cc1	-7%	-17%	-1%	-4%	1%	8%
COc1ccc(-c2cc(=NCCC(=O)O)c3cc(C)ccc3o2)cc1	?	·	?	1%	?	13µM*
Cc1cnc(NC(=O)CN2CCCCC2)s1	3%	·	2%	·	-2%	2%
CN1C(=O)c2ccccc2Sc2ccc(C(=O)N3CCC4(CC3)OCCO4)cc21	6%	-19%	-1%	-5%	0%	1%
CNC(=O)[C@@H]1C[C@H]1[C@@H](NP(=O)(c1ccccc1)c1ccccc1)c1ccccc1	·	13µM*	·	0%	·	·
CCNC(=O)O/N=C(\C)c1sc(-c2ccc(Cl)cc2)nc1C	?	29%	3.5µM*	?	1.4µM*	2.7µM*
Cc1cccc(OCCn2c(=O)oc3ccc(C)cc32)c1	?	·	?	-18%	18%	19µM*
SMILES	ELG1 genotoxic	SMN2 splice up	Rab9 promoter act	KinaseGlo FLuc	NPC1 prom act	FLuc counter
C/C(=C\C(=O)c1ccc(Br)cc1)NCc1ccccc1	?	-4%	18%	-3%	1%	24µM*
S=c1[nH]nc(-c2ccc3ccccc3n2)n1-c1ccc2c(c1)OCCO2	6%	·	-3%	·	0%	?
Clc1ccc2sc(C3CCNCC3)nc2c1	?	·	?	·	?	24µM*
COc1ccc(-c2nc3ccccc3c(=O)o2)cc1	?	11µM*	?	?	?	1.2µM*
NC(N)=N/N=C/c1cn(-c2ccccc2)nc1-c1cccs1	1%	-14%	-3%	-5%	0%	4.3µM*
O=C1NC(=O)N(c2ccccc2F)C(=O)/C1=C/c1ccc(Sc2nc3ccccc3[nH]2)o1	1%	3%[1.84 µM]	-5%	-28%	1%	?
CN(C)C(=O)Oc1cccc(-c2cn3cc(Cl)ccc3n2)c1	12%	11µM*	?	-7%	?	3µM*
COc1cccc(N2C(=O)NC(=O)/C(=C/c3ccc4c(c3)Cc3ccccc3-4)C2=O)c1	2%	-16%	-3%	-1%	1%	21µM*
CC(/C=C(\C)Nc1ccccc1)=Nc1ccccc1	2%	18%	-5%	0%	-6%	-6%
Nc1c(C(=O)Nc2cccc(Br)c2)sc2nc3c(cc12)N1CCC3CC1	·	-31%	·	·	·	12µM*
COC1=C(OC)[C@]23CCc4ccc(OC)c(OC)c4[C@]2(CCN3C)CC1=O	-2%	·	·	·	·	·
O=C(COC(=O)c1cccc(NC(=O)c2ccc(Br)cc2)c1)c1ccc(Br)cc1	·	14%	·	·	·	4.3µM*
O=C1NC(=S)N(c2ccccc2)C(=O)/C1=C/c1ccco1	2%	·	-5%	·	-4%	19µM*
O=C(Nc1cccc(C(F)(F)F)c1)C1CCCN1S(=O)(=O)c1cccc2nsnc12 (stereo unspecified)	·	-62%	·	·	·	-1%
CC(=O)C1=NOC(CNc2ncc(C(F)(F)F)cc2Cl)C1 (stereo unspecified)	?	18%	?	3%	18%	27µM*
O=C(C1CCN(c2nc3ccc(Br)cc3s2)CC1)N1CCC2(CC1)OCCO2	?	-77%	-12%	-3%	-2%	13µM*
Cc1ccc(/C=C2\C(=O)NC(=S)N(c3ccc(F)cc3)C2=O)o1	-17%	·	-9%	·	0%	?
CCn1c(C)c(C(=O)NCCc2ccccc2)c2cc(OC)ccc21	1%	·	0%	·	5%	0%
COC(=O)C1C(O)C(C)C(O)C(C)/C=C\C=C(/C)C(=O)Nc2c(C)c(OC(C)=O)c3c(c2O)C(=O)C(C)=C2OCOC(=C23)/C(C)=C/C(C)(O)C(O)C(C)C1O (stereo unspecified)	2%	·	1%	·	0%	-1%
CC(=O)OC1N=C(c2ccccc2Cl)c2cc(Br)ccc2NC1=O (stereo unspecified)	-2%	·	1%	·	1%	1%
C/C(=N\OC(=O)NC(C)C)c1sc(-c2ccccc2)nc1C	6%	21%	?	-9%	4µM*	?
CN1C(=O)C(=Cc2ccc(N3CCCCCC3)cc2)C(=O)N(C)C1=O	0%	·	0%	·	-3%	19µM*
CN(C)C(CNC(=O)Cc1ccc(Br)cc1)c1ccccc1 (stereo unspecified)	4%	·	0%	·	-3%	-2%
O=C1/C(=C\c2ccc([N+](=O)[O-])cc2)N2CCC1CC2	0%	-17%	2%	-2%	-3%	2%
Cc1cc(C(=O)CS(=O)(=O)c2ccc(F)cc2)cc(C)c1OC(=O)N(C)C	?	6%	2.8µM*	?	4µM*	11µM*
Cc1ccc(Cn2cc(C=O)c(-c3ccc(C)cc3)n2)cc1	?	?	?	2%	25%	17µM*
